The source of these data is PubChem BioAssay (Tox21).

Assay [1] can be described thus: qHTS assay to identify aromatase inhibitors - cell viability counter screen (AID 743084;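 note: cells stimulated with testosterone during compound exposure; nearly all actives have a fitted effect of over 55% in size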; note: potency is the fitted concentration of half-maximal effect). (In general: Quantitative high-throughput screening tests each substance at several concentrations.)
Assay [2] deals with Aryl hydrocarbon receptor (Homo sapiens) (UniProt P35869). The experiment in a line: qHTS assay to identify small molecule that activate the aryl hydrocarbon receptor (AhR) signaling pathway (AID 743085).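 For activation: HG2L7.5c1 human HepG2 liver cells with stably integrated DRE-driven firefly reporter; series mostly up to about 70 µM.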 Note: nearly all actives have a fitted effect of over 15% in size. Note: potency is the fitted concentration of half-maximal effect. In a few lines:
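A multiplexed format paired cell viability (CellTiter-Fluor fluorescence) with AhR-dependent luciferase output (ONE-Glo luminescence) in the same wells of HepG2 DRE-luc cells after 24 h compound exposure at 37C.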

Assay [3] addresses Peroxisome proliferator-activated receptor gamma (Homo sapiens) (UniProt P37231). The experiment in a line: qHTS assay to identify small molecule agonists of the peroxisome proliferator-activated receptor gamma (PPARg) signaling pathway (AID 743094; active = well fitted activation curve with a large enough effect in the signal ratio in the repeat runs, not every such curve was filed as active; the % refers to the signal ratio). In a few lines: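 Quantitative HTS agonist mode: stable HEK293H line with UAS-beta-lactamase reporter under PPARg control, 17 h compound exposure at 37C, fluorescence after 1 h FRET substrate loading at room temperature.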

Assay [4] has the same target. Briefly: qHTS assay to identify small molecule antagonists of the peroxisome proliferator-activated receptor gamma (PPARg) signaling pathway (AID 743191; calls by dose curve; note: nearly all actives have a fitted effect of over 30% in size; note: potency is the fitted concentration of half-maximal effect). In a few lines:
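GeneBLAzer PPARg UAS-bla HEK293H cells carrying a UAS-driven beta-lactamase reporter were plated at 3000 cells/well, preincubated 5 h at 37C, then given compound for 17 h at 37C; LiveBLAzer B/G FRET substrate was read after 1 h at room temperature.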

Assay [5] is described as follows: qHTS assay to identify small molecule antagonists of the peroxisome proliferator-activated receptor gamma (PPARg) signaling pathway - cell viability counter screen (AID 743194). Note: nearly all actives have a fitted effect of over 55% in size. In a few lines:
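PPARg-UAS-bla HEK293H cells were plated, rested 5 h at 37 C, then treated with compounds plus rosiglitazone (50 nM final) for 17 h at 37 C; viability was then read by CellTiter-Glo luminescence after 30 min at room temperature.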

A short description of assay [6]: qHTS assay for small molecule agonists of the antioxidant response element (ARE) signaling pathway - cell viability counter screen (AID 743203; calls by dose curve; note: nearly all actives have a fitted effect of over 55% in size). The gist of the method:
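Seeded at 2,000 cells/well, ARE-bla HepG2 cells were incubated 5 hrs before compound addition. After 16 hrs of treatment at 37C with 5% CO2, CellTiter-Glo reagent was added and luminescence read 30 min later.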

Assay [7] in a line: qHTS assay for small molecule activators of the heat shock response signaling pathway - cell viability counter screen (AID 743209). Note: nearly all actives have a fitted effect of over 50% in size. The gist of the method:
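First, HSE-bla HeLa cells were seeded at 1500 cells/well and kept overnight at 37 C. Next, compounds were pinned in and incubated 5 h. After the FRET substrate step, CellTiter-Glo was added and luminescence read 30 min later.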

Assay [8] is described as follows: qHTS assay for small molecule activators of the heat shock response signaling pathway (AID 743210; active = well fitted activation curve with a large enough effect in the signal ratio in the repeat runs, with a control signal flat, not every such curve was filed as active; the % refers to the signal ratio; note: series mostly up to about 63 µM). In a few lines: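 HSE-bla HeLa cells (beta-lactamase reporter under heat shock response elements) were exposed to compounds for 5 h at 37 C, then loaded with LiveBLAzer B/G FRET substrate for 2.5 h at room temperature before fluorescence reading.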
A short description of assay [9]: qHTS assay for small molecule agonists of the antioxidant response element (ARE) signaling pathway (AID 743202; active = well fitted activation curve with a large enough effect in the signal ratio in the repeat runs, not every such curve was filed as active; the % refers to the signal ratio; note: potency is the fitted concentration of half-maximal effect). The gist of the method: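 Read-out: LiveBLAzer B/G FRET substrate fluorescence after 2 h at room temperature, following 16 h compound treatment at 37 C of HepG2 cells carrying an ARE-driven beta-lactamase reporter.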
Assay [10] is described as follows: qHTS assay to identify small molecule that activate the aryl hydrocarbon receptor (AhR) signaling pathway - cell viability counter screen (AID 743086).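 Note: HepG2 liver cells carrying the AhR DRE luciferase reporter; series mostly up to about 70 µM; nearly all actives have a fitted effect of over 45% in size.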 In a few lines:
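HepG2-AhR-luc (HG2L7.5c1) cells, 4000/well, were preincubated 5 h at 37C, exposed to compound in qHTS format for 24 hr at 37C, then given CellTiter-Fluor for 30 min; viability was read as fluorescence in the reporter wells.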

The structures appear in SMILES notation. Results filed as inconclusive are left out. A number with no mark means an inactive call. Active and inactive are the calls of the source. Unless noted, calls come from the whole dose curve; as a rule, active = well fitted curve in the direction sought with a large enough effect in the repeat runs; inconclusive = weak or mixed curves; inactive = no such curve, though single readings can be large; an effect the other way counts as inactive or inconclusive.

Chain of Peroxisome proliferator-activated receptor gamma (Homo sapiens) (P37231 whole entry, looked up): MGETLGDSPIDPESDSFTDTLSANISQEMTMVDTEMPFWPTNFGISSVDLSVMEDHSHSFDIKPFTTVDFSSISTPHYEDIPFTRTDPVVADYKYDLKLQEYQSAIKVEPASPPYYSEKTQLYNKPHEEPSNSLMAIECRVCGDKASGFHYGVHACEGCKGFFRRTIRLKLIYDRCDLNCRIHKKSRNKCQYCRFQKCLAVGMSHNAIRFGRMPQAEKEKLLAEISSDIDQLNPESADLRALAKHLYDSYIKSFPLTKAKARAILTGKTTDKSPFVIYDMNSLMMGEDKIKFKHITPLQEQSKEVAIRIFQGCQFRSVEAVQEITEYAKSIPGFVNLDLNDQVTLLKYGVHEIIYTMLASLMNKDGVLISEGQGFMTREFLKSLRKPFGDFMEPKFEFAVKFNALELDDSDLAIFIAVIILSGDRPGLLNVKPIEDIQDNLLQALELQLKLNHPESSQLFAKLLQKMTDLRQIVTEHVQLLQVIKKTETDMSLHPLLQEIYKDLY
Chain of Aryl hydrocarbon receptor (Homo sapiens) (P35869 whole entry, looked up): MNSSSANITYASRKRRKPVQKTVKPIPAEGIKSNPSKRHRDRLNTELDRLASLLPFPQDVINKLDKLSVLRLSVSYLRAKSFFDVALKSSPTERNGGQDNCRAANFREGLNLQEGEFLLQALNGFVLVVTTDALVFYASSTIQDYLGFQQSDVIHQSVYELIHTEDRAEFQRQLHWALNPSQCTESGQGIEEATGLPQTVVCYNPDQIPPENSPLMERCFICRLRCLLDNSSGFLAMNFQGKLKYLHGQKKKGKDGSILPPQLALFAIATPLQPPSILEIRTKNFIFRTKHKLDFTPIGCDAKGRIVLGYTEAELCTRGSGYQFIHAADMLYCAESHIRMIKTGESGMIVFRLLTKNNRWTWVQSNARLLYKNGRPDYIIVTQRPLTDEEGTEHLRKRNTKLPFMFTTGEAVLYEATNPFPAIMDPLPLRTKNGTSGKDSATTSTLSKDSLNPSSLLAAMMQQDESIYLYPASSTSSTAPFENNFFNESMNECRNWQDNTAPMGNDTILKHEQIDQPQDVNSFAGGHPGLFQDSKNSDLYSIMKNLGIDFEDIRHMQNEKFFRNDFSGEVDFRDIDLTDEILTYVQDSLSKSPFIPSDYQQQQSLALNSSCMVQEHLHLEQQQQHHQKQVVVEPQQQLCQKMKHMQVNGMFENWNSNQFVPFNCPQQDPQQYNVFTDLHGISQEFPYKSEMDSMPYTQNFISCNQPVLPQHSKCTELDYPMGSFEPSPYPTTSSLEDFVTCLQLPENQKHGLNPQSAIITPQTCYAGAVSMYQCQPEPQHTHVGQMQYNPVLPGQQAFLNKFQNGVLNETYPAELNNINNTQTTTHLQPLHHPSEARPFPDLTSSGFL

For the compound `CCCCC[C@H](O)/C=C/[C@H]1[C@H](O)CC(=O)[C@@H]1C/C=C\CCCC(=O)O`, the Potency entry in assay [1], in assay [2], in assay [4], in assay [5], in [6] and in assay [7] was “inactive” in each case. Also, in assay [8], the Potency result was “inactive”. In addition, the result in assay [3] was inactive.

For the compound `CC(C)C(=O)OCCOc1ccccc1`, the Potency entry in assay [1], in assay [2], in [4], in [5], in assay [9] and in [6] was “inactive” throughout. Moreover, the Potency result in [7] and in [8] was “inactive” each time. In [3], the compound was classed as inactive.

On to `Cc1ccc2c(c1)CCCN2`, for which the Potency entry in assay [1], in [5], in assay [9], in assay [6], in assay [7] and in assay [8] was “inactive” each time. Further, the Potency in [2] was 61.1 µM (active). In addition, in assay [3], the outcome was inactive.

`COc1ccc(C(=O)NCc2ccc(OCCN(C)C)cc2)cc1OC`: the Potency result in assay [1], in assay [2], in [4], in [5], in [9] and in assay [7] was “inactive” throughout. Further, in assay [8], the Potency entry was “inactive”. Moreover, in assay [3], the result was inactive.

Consider `C[C@H](CS)C(=O)N1CCC[C@H]1C(=O)O`, for which the Potency result in assay [1], in assay [2], in [10], in [5], in [9] and in [6] was “inactive” in each case. In addition, the Potency result in assay [7] is “inactive”.

As for `O=CNNC=O`, the Potency result in assay [1], in assay [2], in assay [5], in assay [9] and in assay [6] was “inactive” each time. In addition, the outcome in assay [3] was inactive.

With `O=C(c1ccccc1)c1ccc(O)cc1`, the Potency result in assay [1], in [2], in assay [4], in assay [5], in [6] and in [7] was “inactive” in each case. Also, in [3], the outcome was inactive.

With `COC(OC)OC`, the Potency result in [1], in assay [2], in [10], in assay [5], in assay [9] and in [6] was “inactive” in each case. Moreover, the Potency result in assay [7] and in assay [8] was “inactive” each time.

For the compound `O=S(=O)(Cl)c1c(Cl)cccc1Cl`, the Potency result in assay [1], in assay [2], in assay [4], in [5], in assay [6] and in [7] was “inactive” throughout. Also, the Potency result in [8] was “inactive”. For the same compound, the compound was classed as inactive in assay [3].

In the case of `COc1cc(NS(=O)(=O)c2ccc(N)cc2)nc(C)n1`, the Potency result in [1], in assay [2], in assay [5], in assay [6] and in [7] was “inactive” in each case. The outcome in assay [3] was inactive.

`Cc1ccc(NC(=O)N(C)C)cc1NC(=O)N(C)C`: the Potency entry in assay [1], in [10], in assay [4], in assay [5], in assay [6] and in assay [7] was “inactive” each time. Besides, the Potency result in [8] was “inactive”. In addition, the result in [3] was inactive.

Consider `CC(C)(O)c1coc(S(=O)(=O)NC(=O)Nc2c3c(cc4c2CCC4)CCC3)c1`, for which the Potency result in assay [1], in assay [10], in assay [4], in [5], in assay [6] and in assay [7] was “inactive” throughout. In assay [3], the call was inactive.

Take `CCOC(=O)c1ccc(NC(=O)CN2CCCCC2)cc1`: the Potency result in assay [1], in assay [10], in assay [5], in assay [6] and in assay [7] was “inactive” each time.

As to `O=[N+]([O-])c1ccc2ncccc2c1`, the Potency entry in [1], in [10], in assay [5], in assay [9] and in [7] was “inactive” throughout. In addition, the call in [3] was inactive.

Consider `Nc1cccc2c(N)cccc12`, for which the Potency entry in assay [1] and in [7] was “inactive” throughout. The Potency in [2] is 19.3 µM (active). The compound was classed as inactive in assay [3].

Regarding `CN1CCCN(C(c2ccccc2)c2ccc(Cl)cc2)CC1` (configuration not stated), the Potency in [1] is 21.1 µM (active). Besides, the Potency result in assay [2], in assay [7] and in assay [8] was “inactive” in each case.

`C1=CCC2CC=CC2C1` (configuration not stated): the Potency result in assay [1], in assay [10], in assay [4], in assay [5], in [6] and in [7] was “inactive” throughout. For the same compound, the Potency result in [8] was “inactive”. Also, in assay [3], the outcome was inactive.

As to `CCN(CC)CCNC(=O)c1cc(Cl)c(N)cc1OC`, the Potency entry in [1], in assay [2], in assay [5], in assay [6], in assay [7] and in [8] was “inactive” in each case.

Regarding `CCOC(=O)c1c(N)sc2c1CCN(Cc1ccccc1)C2`, the Potency entry in assay [1], in assay [4], in [5], in assay [6], in [7] and in [8] was “inactive” each time. The compound was called inactive in assay [3].

Consider `O=S(=O)(O)CO`, for which the Potency entry in assay [1], in [10], in assay [4], in assay [5], in assay [9] and in [6] was “inactive” throughout. Further, the Potency entry in assay [8] was “inactive”. The outcome in [3] was inactive.

In the case of `CCC1CCC(CCC(=O)O)C1` (configuration not stated), the Potency entry in assay [1], in assay [10], in [5], in assay [6] and in assay [7] was “inactive” in each case.

For the compound `Cc1ccc(Nc2c(F)cccc2Cl)c(CC(=O)O)c1`, the Potency entry in [1], in assay [10], in [5], in [6], in assay [7] and in assay [8] was “inactive” each time.

Regarding `Cc1ccc2nc(N)[nH]c(=O)c2c1Sc1ccncc1`, the Potency result in assay [1], in assay [5], in [6] and in assay [7] was “inactive” each time. Further, the Potency in assay [2] is 13.3 µM (active).

For the compound `O=C1c2ccccc2C(=O)c2c(O)ccc(O)c21`, the Potency in assay [1] is 38.6 µM (active); in assay [2] it was 7.7 µM (active); in assay [9], 2.73 µM (active). Moreover, the Potency result in assay [4], in assay [7] and in assay [8] was “inactive” throughout.

For `COc1ccc(/C=C/C(=O)c2ccc(OC)cc2OC)cc1`, the Potency entry in [1], in assay [10], in [5], in assay [6] and in assay [7] was “inactive” each time. For the same compound, the call in assay [3] was inactive. The Potency in assay [4] was 9.44 µM (active).
